# Data: PubChem BioAssay (NCI)
# Where “and” joins values, the source holds several entries; their conditions need not be identical. Equal values may be shown once. This is part of a sample that, as a whole, favours compounds with a hit. Of some 83,000 tested, about 20% had one in any assay.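 The endpoint reported here, percent growth, reads 100 for growth as untreated, 0 for no net growth and -100 for all cells dead.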 Calls of active or inactive are those of the source. Rule for the calls: active = growth percent below 10; inactive = the rest.
# Columns and labels:
# Test in all cases: NCI-60 one-dose screen, 48 h (100 = growth as untreated, 0 = no growth, -100 = all killed)
# Conditions in all cases: 10 µM unless noted
# NCI-H23 lung = system: NCI-H23 lung
# NCI-H226 lung = system: NCI-H226 lung
# NCI-H322M lung = system: NCI-H322M lung
# HOP-62 NSCLC = system: HOP-62 NSCLC
# NCI-H460 lung = system: NCI-H460 lung
# HOP-92 NSCLC = system: HOP-92 NSCLC
# NCI-H522 lung = system: NCI-H522 lung
# A549/ATCC NSCLC = system: A549/ATCC NSCLC
# 786-0 renal = system: 786-0 renal
# COLO 205 colon = system: COLO 205 colon
# DU-145 prostate = system: DU-145 prostate
# K-562 leukemia = system: K-562 leukemia
# MALME-3M melanoma = system: MALME-3M melanoma
# MDA-MB-231 breast = system: MDA-MB-231 breast
# RXF 393 renal = system: RXF 393 renal
# SF-268 CNS = system: SF-268 CNS
# SF-295 CNS = system: SF-295 CNS
# SF-539 CNS = system: SF-539 CNS
# UACC-257 melanoma = system: UACC-257 melanoma
# M14 melanoma = system: M14 melanoma
Structure (SMILES),growth (NCI-H23 lung),growth (NCI-H226 lung),growth (NCI-H322M lung),growth (HOP-62 NSCLC),growth (NCI-H460 lung),growth (HOP-92 NSCLC),growth (NCI-H522 lung),growth (A549/ATCC NSCLC),growth (786-0 renal),growth (COLO 205 colon),growth (DU-145 prostate),growth (K-562 leukemia),growth (MALME-3M melanoma),growth (MDA-MB-231 breast),growth (RXF 393 renal),growth (SF-268 CNS),growth (SF-295 CNS),growth (SF-539 CNS),growth (UACC-257 melanoma),growth (M14 melanoma)
COc1ccc(Oc2nc(Nc3ccc(N4CCOCC4)cc3)ncc2NC(=O)c2cc(OC)cc(OC)c2)cc1,101% (inactive),71.2% (inactive),96.7% (inactive),97% (inactive),95.5% (inactive),70.7% (inactive),58.2% (inactive),82.4% (inactive),66.5% (inactive),64.5% (inactive),98.7% (inactive),58.3% (inactive),108% (inactive),85.2% (inactive),52.3% (inactive),90% (inactive),94% (inactive),87.2% (inactive),99% (inactive),91.4% (inactive)
CCN(CC)CCOc1ccc(/C(=C(\Cl)c2ccccc2)c2ccccc2)cc1,61.2% (inactive) and 81.6% (inactive),27.6% (inactive) and 49.4% (inactive),74.8% (inactive),-40% (active) and 61.3% (inactive),5.92% (active),30.6% (inactive) and 83.7% (inactive),43.9% (inactive) and 98.7% (inactive),84.8% (inactive),-65.1% (active) and 87.8% (inactive),-74.8% (active) and -60.4% (active),74.6% (inactive) and 103% (inactive),-2.92% (active) and 28% (inactive),-18.7% (active),1.62% (active) and 26.1% (inactive),-58.3% (active) and -26.6% (active),62.8% (inactive) and 103% (inactive),-23.1% (active),-5.76% (active) and 29.9% (inactive),-57.9% (active) and 45.8% (inactive),-36.2% (active) and 43.3% (inactive)
COCCOc1cc2ncnc(N3CCN(S(=O)(=O)c4ccccc4Cl)CC3)c2cc1OCCOC,85.8% (inactive),95.5% (inactive),98.3% (inactive),90.4% (inactive),103% (inactive),75.6% (inactive),65.8% (inactive),86.7% (inactive),89.2% (inactive),96.8% (inactive),91.2% (inactive),41.3% (inactive),67.9% (inactive),74.8% (inactive),83.9% (inactive),86.2% (inactive),82.7% (inactive),88.8% (inactive),83.5% (inactive),71.9% (inactive)
CCOc1nc(-c2ccccc2)cc2c(O)c(C(=O)N/N=C/c3ccc(N(C)C)cc3)[nH]c(=O)c12,107% (inactive),97.1% (inactive),113% (inactive),65.2% (inactive),106% (inactive),99.9% (inactive),80.4% (inactive),107% (inactive),112% (inactive),229% (inactive),120% (inactive),105% (inactive),135% (inactive),98.8% (inactive),123% (inactive),104% (inactive),111% (inactive),99.7% (inactive),125% (inactive),119% (inactive)
C=C1C(=O)O[C@H]2[C@H]1CC/C(COC(=O)NCc1ccc(Cn3c(=O)sn(CCCI)c3=O)cc1)=C\CC[C@@]1(C)O[C@@H]21,72.1% (inactive),77.9% (inactive),97.5% (inactive),96% (inactive),102% (inactive),-29.3% (active),-68.2% (active),95.5% (inactive),6.22% (active),-45.8% (active),13% (inactive),4.22% (active),-75.5% (active),10.9% (inactive),-5.91% (active),75% (inactive),99.3% (inactive),40% (inactive),28.8% (inactive),-42% (active)
COc1ccc2c(c1)c(-c1nc(-c3c[nH]c4c(Cl)nccc34)cs1)cn2C,73.9% (inactive),37.2% (inactive),91.3% (inactive),92.6% (inactive),31.1% (inactive),76.1% (inactive),86.6% (inactive),84.7% (inactive),124% (inactive),93.9% (inactive),90% (inactive),90.8% (inactive),117% (inactive),52.2% (inactive),83.2% (inactive),111% (inactive),97.2% (inactive),89.7% (inactive),100% (inactive),90.8% (inactive)
COc1cc(/C=C2\C(=O)N(CCCCn3c4ccccc4c(=O)c4ccccc43)c3ccccc32)cc(OC)c1O,71.6% (inactive),91.5% (inactive),86% (inactive),102% (inactive),60% (inactive),65.7% (inactive),27.4% (inactive),95.4% (inactive),88.3% (inactive),107% (inactive),60.4% (inactive),15.6% (inactive),66.3% (inactive),70% (inactive),70.5% (inactive),60.1% (inactive),84% (inactive),64.3% (inactive),81.7% (inactive),52.3% (inactive)
CCNC(=S)n1nc(SC)c(C(=O)OCC)c1N,93.3% (inactive),91.9% (inactive),91.8% (inactive),86.7% (inactive),106% (inactive),110% (inactive),89.9% (inactive),107% (inactive),98.6% (inactive),107% (inactive),102% (inactive),85.5% (inactive),106% (inactive),92.5% (inactive),107% (inactive),92% (inactive),98.1% (inactive),93.1% (inactive),120% (inactive),107% (inactive)
CC/C=C\C/C=C\C[C@H](O)C/C=C1/C(=O)C=C[C@@H]1C/C=C\CCCC(=O)OC,-19.9% (active),-48.3% (active),10.6% (inactive),-30.3% (active),-40% (active),-23% (active),-52.3% (active),-23.7% (active),-60.6% (active),-69.4% (active),6.78% (active),3.6% (active),-5.8% (active),-5.48% (active),-58.2% (active),8.53% (active),-8.95% (active),1.23% (active),-13.9% (active),-23% (active)
Cn1cc(-c2csc(-c3cn(CCOC(N)=O)c4ccccc34)n2)c2cccnc21,81.2% (inactive),86.4% (inactive),90.8% (inactive),74.5% (inactive),82.4% (inactive),83.1% (inactive),24.2% (inactive),67.4% (inactive),87.4% (inactive),77.6% (inactive),103% (inactive),27.3% (inactive),66.4% (inactive),80.4% (inactive),91.4% (inactive),95.8% (inactive),86.2% (inactive),92.7% (inactive),88% (inactive),71.1% (inactive)
COc1ccc(Cn2cc(C(=O)Nc3cccnc3Nc3ccccc3)nn2)cc1,98.7% (inactive),95.6% (inactive),95.7% (inactive),103% (inactive),114% (inactive),105% (inactive),91.8% (inactive),99.3% (inactive),94.2% (inactive),113% (inactive),103% (inactive),108% (inactive),120% (inactive),86.4% (inactive),103% (inactive),96% (inactive),102% (inactive),95.6% (inactive),110% (inactive),106% (inactive)
COC(=O)c1[nH]nc(OC)c1C1(C(C#N)c2nc3ccccc3s2)CCCc2ccccc21 (stereo not given),97.5% (inactive),84.9% (inactive),99.6% (inactive),85% (inactive),99% (inactive),72.9% (inactive),98.4% (inactive),96.2% (inactive),101% (inactive),103% (inactive),108% (inactive),92.4% (inactive),101% (inactive),79.9% (inactive),117% (inactive),101% (inactive),97.5% (inactive),106% (inactive),101% (inactive),95.2% (inactive)
[2H]C([2H])([2H])Oc1cccc(/C=C/C(=O)/C=C(/C=C/c2cccc(OC([2H])([2H])[2H])c2OC([2H])([2H])[2H])OB(F)F)c1OC([2H])([2H])[2H],69.9% (inactive),95.4% (inactive),106% (inactive),99.5% (inactive),96.9% (inactive),102% (inactive),56.9% (inactive),93.4% (inactive),85.2% (inactive),55.2% (inactive),88.3% (inactive),65.2% (inactive),75.9% (inactive),88% (inactive),121% (inactive),98% (inactive),103% (inactive),92.2% (inactive),64.5% (inactive),92.8% (inactive)
Cc1ccc(S(=O)(=O)OC[C@@]2(C)CC[C@]3(C)CC[C@]4(C)C(=C3C2)C=C[C@@H]2[C@@]3(C)CCCNC(C)(C)[C@@H]3CC[C@]24C)cc1,59.2% (inactive),66.8% (inactive),26.9% (inactive),53.7% (inactive),-65.4% (active),28.6% (inactive),-47.1% (active),-38.2% (active),-90.7% (active),-78% (active),-1.23% (active),-28.1% (active),15.1% (inactive),-43.7% (active),-7.17% (active),74.7% (inactive),102% (inactive),1.1% (active),61.9% (inactive),-64.9% (active)
